Test systems include NCI-H23 lung; NCI-H226 lung; NCI-H322M lung; HOP-62 NSCLC; NCI-H460 lung; HOP-92 NSCLC; NCI-H522 lung; A549/ATCC NSCLC; 786-0 renal; COLO 205 colon; DU-145 prostate; K-562 leukemia; MALME-3M melanoma; MDA-MB-231 breast; RXF 393 renal; SF-268 CNS; SF-295 CNS; SF-539 CNS; UACC-257 melanoma; M14 melanoma.
Test in all cases: NCI-60 one-dose screen, 48 h (100 = growth as untreated, 0 = no growth, -100 = all killed)
What all share (conditions): 10 µM unless noted

About 83,000 compounds went through this panel and 20% of them were active in at least one assay; those are over-represented in the sample as a whole.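 48-hour exposure, single concentration, 96-well plates; percent growth endpoint where 0 means no net growth. Active: below 10.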 Values without a mark were called inactive. Activity calls are given as the source filed them.

On to `C=C(C)[C@@H]1CC[C@]2(C(=O)N3CCN(C)CC3)CC[C@]3(C)[C@H](CC[C@@H]4[C@@]5(C)CC[C@H](OP(=O)(OCC)OCC)C(C)(C)[C@@H]5CC[C@]43C)[C@@H]12`, for which the growth is 83.1% with NCI-H23 lung; 75.8% in the test with NCI-H226 lung; 101% in the test with NCI-H322M lung; 96.2% in the test with HOP-62 NSCLC; 91.3% in the test with NCI-H460 lung; 63.8% in the test on HOP-92 NSCLC. In addition, the growth is 81.7% with NCI-H522 lung; 75.6% in the test on A549/ATCC NSCLC; 70.3% in the test on 786-0 renal; 90.8% in the test with COLO 205 colon; 101% in the test with DU-145 prostate; 29.6% in the test with K-562 leukemia. Further, the growth in the test on MALME-3M melanoma is 106%; with MDA-MB-231 breast it was 83.6%; in the test on RXF 393 renal, 59.5%; with SF-268 CNS, 87.3%; in the test with SF-295 CNS, 89.4%; in the test with SF-539 CNS, 84.8%. The figures for the growth with UACC-257 melanoma and in the test on M14 melanoma were 82.9% and 102%, respectively.
Consider `CNC(=O)Nc1ccc(Nc2cc(-c3ccc(-n4cccn4)cc3)[nH]n2)c(C)c1`, for which the growth in the test with NCI-H23 lung was 102%; with NCI-H226 lung, 104%; with NCI-H322M lung, 101%; in the test on HOP-62 NSCLC it was 106%; in the test on NCI-H460 lung, 97.3%; in the test with HOP-92 NSCLC it was 173%. Besides, the growth in the test on NCI-H522 lung was 96.1%; in the test with A549/ATCC NSCLC, 102%; in the test on 786-0 renal it was 111%; in the test on COLO 205 colon, 124%; with DU-145 prostate, 105%; in the test on K-562 leukemia it was 95.5%. For the same compound, the growth with MALME-3M melanoma is 125%; in the test on MDA-MB-231 breast it was 123%; with RXF 393 renal, 141%; in the test with SF-268 CNS, 103%; in the test on SF-295 CNS, 109%; in the test on SF-539 CNS, 98.7%. In addition, the growth with UACC-257 melanoma was 115%; with M14 melanoma, 126%.
Consider `CCNC(=O)Oc1ccc(/C(=C(/C)c2ccc(OC)cc2)c2ccc(OCCN3CCCCCC3)cc2)cc1`, for which the growth in the test with NCI-H23 lung was 52.8%; in the test with NCI-H226 lung, 87.4%; in the test with NCI-H322M lung, 80.9%; in the test on HOP-62 NSCLC, 31.9%; in the test on NCI-H460 lung it was 16.7%; in the test with HOP-92 NSCLC it was 49.5%. The growth in the test on NCI-H522 lung is 93.1%; in the test with A549/ATCC NSCLC it was 54.4%; in the test with 786-0 renal, 35.5%; in the test with COLO 205 colon, -41.1% (active); in the test on DU-145 prostate, 76%; with K-562 leukemia, 2.3% (active). For the same compound, the growth with MALME-3M melanoma is -3.44% (active); in the test on MDA-MB-231 breast it was 46.8%; in the test on RXF 393 renal it was 12.3%; in the test on SF-268 CNS, 64%; in the test on SF-295 CNS, -20.9% (active); in the test with SF-539 CNS, 18.4%. The growth is -32.4% (active) in the test with UACC-257 melanoma and -73.3% (active) in the test on M14 melanoma.
As for `CCN(CC)c1ccc(/C=N/NC(=O)c2ccc(NS(C)(=O)=O)cc2)c(O)c1`, the growth was 23.3% with NCI-H23 lung; 39.3% in the test on NCI-H226 lung; 25.2% in the test on NCI-H322M lung; 13.2% in the test with HOP-62 NSCLC; 3.18% (active) in the test on NCI-H460 lung; 38.9% in the test with HOP-92 NSCLC. Also, the growth was 12.5% in the test with NCI-H522 lung; 12.3% with A549/ATCC NSCLC; 1.77% (active) in the test with 786-0 renal; 5.67% (active) with COLO 205 colon; 31.3% with DU-145 prostate; 14.2% in the test with K-562 leukemia. The growth is 4.46% (active) with MALME-3M melanoma; 38.4% with MDA-MB-231 breast; -9.12% (active) with RXF 393 renal; 22.7% with SF-268 CNS; 9.79% (active) in the test on SF-295 CNS; 7.08% (active) in the test on SF-539 CNS. Besides, the growth in the test with UACC-257 melanoma is -6.91% (active); in the test with M14 melanoma, 0.206% (active).
With `Cc1ccc(C(=O)CSc2nc3ccccc3c(=O)n2C)cc1`, the growth is 79.7% in the test with NCI-H23 lung; 78.5% in the test with NCI-H226 lung; 89.1% in the test on NCI-H322M lung; 94% in the test on HOP-62 NSCLC; 95.5% with NCI-H460 lung; 79.6% in the test on HOP-92 NSCLC. Also, the growth in the test on NCI-H522 lung was 85.3%; in the test on A549/ATCC NSCLC, 101%; in the test with 786-0 renal, 97.9%; in the test on COLO 205 colon, 119%; in the test with DU-145 prostate, 95.3%; in the test with K-562 leukemia it was 68.8%. The growth with MALME-3M melanoma was 107%; with MDA-MB-231 breast, 80%; in the test with RXF 393 renal, 101%; in the test on SF-268 CNS, 94.5%; in the test with SF-295 CNS it was 88.6%; with SF-539 CNS, 93.4%. The results for the growth in the test with UACC-257 melanoma and in the test with M14 melanoma were 93.2% and 94.3%, respectively.
Turning to `Cn1ncc2ncc(-c3ccc4ncc(C#N)c(N5CCc6cc(F)c(Cl)cc65)c4c3)cc21`, the growth is 46.8% in the test on NCI-H23 lung; 24.7% in the test on NCI-H226 lung; 38.9% with NCI-H322M lung; 22.3% with HOP-62 NSCLC; 38.5% in the test with NCI-H460 lung; 7.43% (active) in the test with HOP-92 NSCLC. The growth was 20.3% in the test with NCI-H522 lung; 27.8% in the test with A549/ATCC NSCLC; 21.8% with 786-0 renal; 51.4% in the test with COLO 205 colon; 30% in the test on DU-145 prostate; 39.7% with K-562 leukemia. For the same compound, the growth in the test on MALME-3M melanoma is 39.5%; in the test on MDA-MB-231 breast it was 26.7%; with RXF 393 renal, -17.4% (active); in the test with SF-268 CNS it was 49.7%; in the test with SF-295 CNS, 22.9%; in the test on SF-539 CNS, 27.1%. Moreover, the growth was 54.9% with UACC-257 melanoma and 44.9% with M14 melanoma.
Take `COc1ccc(/C=N/N=C(/c2ccccc2)c2ccc3nc(-c4ccc(Cl)cc4)[nH]c3c2)cc1`: the growth with NCI-H23 lung is 91.1%; in the test on NCI-H226 lung it was 77%; in the test with NCI-H322M lung, 84.3%; in the test on HOP-62 NSCLC, 99.3%; in the test on NCI-H460 lung, 90%; in the test with HOP-92 NSCLC it was 106%. The growth was 72.9% in the test on NCI-H522 lung; 75.1% with A549/ATCC NSCLC; 76.9% in the test with 786-0 renal; 72% in the test on COLO 205 colon; 86.5% in the test on DU-145 prostate; 47.9% in the test with K-562 leukemia. Besides, the growth with MALME-3M melanoma was 90.6%; with MDA-MB-231 breast, 95%; in the test with RXF 393 renal, 83.3%; in the test on SF-268 CNS, 88.7%; in the test with SF-295 CNS, 81.3%; in the test with SF-539 CNS it was 87.7%. The growth in the test with UACC-257 melanoma is 101%; in the test on M14 melanoma it was 75.3%.

These data come from PubChem BioAssay (NCI).
